Records with an inconclusive call do not appear. Entries that show only a call come without a potency. Active and inactive are the calls of the source. Unless noted, calls follow the shape of the full dose curve.

The nature of one assay: qHTS assay to identify small molecule antagonists of the retinoid-related orphan receptor gamma (ROR-gamma) signaling pathway - cell viability counter screen (AID 1159520; active = well fitted cell-killing curve with a large enough effect in the repeat runs; also: nearly all actives have a fitted effect of over 50% in size; also: potency is read from the fitted curve at half-maximal effect). The settings on record: Tet-on RORgamma CHO cells viability, ATP luminescence, 16 h; series mostly up to 92.4 µM. The essentials: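 Tet-on ROR gamma CHO cells were given compounds for 2 hr, then doxycycline hyclate at 1 uM final, and incubated 16 hr at 37 C. Viability was measured as ATP content by CellTiter-Glo luminescence.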
In general terms: In qHTS, concentration-response curves come from the screen itself.
Consider `CCCCO`, for which the Potency result is “inactive”.
The same measure, in the same setting: as for `CCCn1cnc2c1c(=O)n(CCCCC(C)=O)c(=O)n2C`, the entry is “inactive”.
Turning to `ClCCOCCOCCCl`, the Potency entry was “inactive”.
On to `CC1=CC[C@H](C(C)C)C=C1`, for which the Potency result is “inactive”.
`OC[C@H]1O[C@@H](OCCc2ccc(O)cc2)[C@H](O)[C@@H](O)[C@@H]1O`: the Potency result was “inactive”.
Same read-out and setting: in the case of `Cc1ccc(C(=O)Oc2ccc(C(O)CNC(C)(C)C)cc2OC(=O)c2ccc(C)cc2)cc1` (stereo not given) it was 26.6 µM (active).
For the molecule `C/C=C/C=C/CO`, the Potency result was “inactive”.
In the case of `CCCCCCCN`, the Potency entry is “inactive”.
Still for that read-out and setting: in the case of `CCOC(=O)C(F)(F)F` it was “inactive”; in that of `CN1Cc2cc(C(=O)N3CCC(C4CCNCC4)CC3)ccc2NC(CC(=O)O)C1=O` (stereo not given), “inactive”.
Same read-out and setting: in the case of `O=C1OC(CN2CCOCC2)CN1/N=C/c1ccc([N+](=O)[O-])o1` (stereo not given) it was “inactive”; in that of `CN(C)CCCN1c2ccccc2Sc2ccccc21`, “inactive”; in that of `CCOC(=O)C(=O)CCc1ccccc1`, “inactive”.
The same measure, in the same setting: as for `O=C(Cl)c1cc(C(=O)Cl)cc(C(=O)Cl)c1`, the figure is 61.1 µM (active); as for `CC(=O)c1ccc2c(c1)N(CCCN1CCC(CCO)CC1)c1ccccc1S2`, “inactive”.

The nature of a further assay: qHTS assay to identify small molecule agonists of the AP-1 signaling pathway - cell viability counter screen (AID 1159525). Also: nearly all actives have a fitted effect of over 55% in size. The settings on record: ME-180 (cervical carcinoma) AP-1-bla cells viability, ATP luminescence, 5 h; series mostly up to 76.8 µM. A digest of the protocol: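 Same-well cytotoxicity counter screen of the Tox21 10K library in ME-180 cells. The readout is ATP-dependent luminescence after 5 h compound treatment. Data are normalised to DMSO and tetra n-octyl ammonium bromide controls.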
In the case of `CCC(=O)O[C@]1(C(=O)CCl)[C@@H](C)C[C@H]2[C@@H]3CCC4=CC(=O)C=C[C@]4(C)[C@@]3(F)[C@@H](O)C[C@@]21C`, the Potency result was “inactive”.
On the same count and under the same terms, as for `CCC(C)O` (stereo not given), the entry is “inactive”; as for `Cc1cc(C(=O)O)ccc1[N+](=O)[O-]`, “inactive”; as for `COC(C)(C)CCO`, “inactive”.
`CCCCC(=O)OCC(=O)[C@H]1[C@H](C)C[C@H]2[C@@H]3C[C@H](F)C4=CC(=O)C=C[C@]4(C)[C@@]3(F)[C@@H](O)C[C@@]21C`: the Potency result is “inactive”.
Same read-out and setting: in the case of `CCCCCCCCCOS(=O)(=O)O` it was “inactive”; in that of `N=c1ccn2c(n1)O[C@H]1[C@H](O)[C@@H](CO)O[C@H]12`, “inactive”.
Same read-out and setting: in the case of `C[C@H](CCC(=O)O)[C@H]1CC[C@H]2[C@@H]3CC[C@@H]4C[C@H](O)CC[C@]4(C)[C@H]3C[C@H](O)[C@]12C` it was “inactive”.
On the same count and under the same terms, as for `CNCCCCOc1ccccc1Cc1ccccc1`, the entry is “inactive”.
Take `CC1=CC=C(C(C)C)CC1`: the Potency entry was “inactive”.
As for `O=C(O)c1ccc(S(=O)(=O)O)cc1C(=O)O`, the Potency entry is “inactive”.
The same measure, in the same setting: in the case of `c1cc(CCCc2ccncc2)ccn1` it was “inactive”; in that of `Cc1ccc(C(C)OC(=O)C2(C)CCC(C(=O)O)C2(C)C)cc1` (stereo not given), “inactive”; in that of `CCOc1ccc(O)cc1`, “inactive”.
Still for that read-out and setting: in the case of `Nc1cccc([N+](=O)[O-])c1` it was “inactive”; in that of `C[N+](C)(C)CCOC(=O)CCC(=O)OCC[N+](C)(C)C`, “inactive”.
On the same count and under the same terms, in the case of `CC1(c2ccccc2)OC(C(=O)O)=CC1=O` (stereo not given) it was “inactive”.
On to `CCCCC(CC)COC(=O)CCCCCCCCC(=O)OCC(CC)CCCC` (stereo not given), for which the Potency entry was “inactive”.
The same measure, in the same setting: in the case of `CCOC(=O)COC(=O)c1cc(Oc2ccc(C(F)(F)F)cc2Cl)ccc1[N+](=O)[O-]` it was “inactive”.
On to `CC(CSC(=O)c1ccccc1)C(=O)N1C[C@@H](Sc2ccccc2)C[C@H]1C(=O)O` (stereo not given in full), for which the viability change, negative = cytotoxic was -2.27% [at 15.8 µM] (inactive).
Regarding `CCCCO`, the Potency entry was “inactive”.
With `CCCn1cnc2c1c(=O)n(CCCCC(C)=O)c(=O)n2C`, the Potency entry is “inactive”.
Still for that read-out and setting: as for `ClCCOCCOCCCl`, the entry is “inactive”; as for `CC1=CC[C@H](C(C)C)C=C1`, “inactive”; as for `OC[C@H]1O[C@@H](OCCc2ccc(O)cc2)[C@H](O)[C@@H](O)[C@@H]1O`, “inactive”.
On the same count and under the same terms, as for `Cc1ccc(C(=O)Oc2ccc(C(O)CNC(C)(C)C)cc2OC(=O)c2ccc(C)cc2)cc1` (stereo not given), the entry is “inactive”; as for `C/C=C/C=C/CO`, “inactive”; as for `CCCCCCCN`, “inactive”.
With `CCOC(=O)C(F)(F)F`, the Potency entry is “inactive”.
For the molecule `CN1Cc2cc(C(=O)N3CCC(C4CCNCC4)CC3)ccc2NC(CC(=O)O)C1=O` (stereo not given), the Potency entry is “inactive”.
On the same count and under the same terms, in the case of `O=C1OC(CN2CCOCC2)CN1/N=C/c1ccc([N+](=O)[O-])o1` (stereo not given) it was “inactive”.
Same read-out and setting: as for `CN(C)CCCN1c2ccccc2Sc2ccccc21`, the entry is “inactive”; as for `CCOC(=O)C(=O)CCc1ccccc1`, “inactive”.
With `O=C(Cl)c1cc(C(=O)Cl)cc(C(=O)Cl)c1`, the Potency result is “inactive”.
Same read-out and setting: in the case of `CC(=O)c1ccc2c(c1)N(CCCN1CCC(CCO)CC1)c1ccccc1S2` it was “inactive”.

(Values after PubChem BioAssay (Tox21).)
